Laboratory results from the supplement of paper PMC10412459.

Test system: K562 SF3B1 K700E vs K562 SF3B1 WT
Experiment: surviving fraction ratio K562 SF3B1 K700E / K562 SF3B1 WT (each relative to DMSO); higher = less selective killing of SF3B1 K700E cells
Conditions: 5 days
Method: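 Drug-sensitivity screen of an in-house 80-compound library in isogenic K562 SF3B1 K700E versus SF3B1 WT cells. 250 cells/well in 384-well plates were exposed 24 h after seeding to 0.5-1000 nM compound for 5 days, and viability was read by CellTiter-Glo. Surviving fraction is relative to DMSO, and the value is the ratio of surviving fraction in K700E to WT cells; the paper calls ratio <0.6 with P<0.01 selective.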

| Compound | surviving fraction ratio K562 SF3B1 K700E / K562 SF3B1 WT (0.5nM) | surviving fraction ratio K562 SF3B1 K700E / K562 SF3B1 WT (1nM) | surviving fraction ratio K562 SF3B1 K700E / K562 SF3B1 WT (5nM) | surviving fraction ratio K562 SF3B1 K700E / K562 SF3B1 WT (10nM) | surviving fraction ratio K562 SF3B1 K700E / K562 SF3B1 WT (50nM) | surviving fraction ratio K562 SF3B1 K700E / K562 SF3B1 WT (100nM) | surviving fraction ratio K562 SF3B1 K700E / K562 SF3B1 WT (500nM) | surviving fraction ratio K562 SF3B1 K700E / K562 SF3B1 WT (1000nM) |
| --- | --- | --- | --- | --- | --- | --- | --- | --- |
| CN(C)C/C=C/C(=O)Nc1cc2c(Nc3ccc(F)c(Cl)c3)ncnc2cc1O[C@H]1CCOC1 | 0.936 | 1.06 | 0.796 | 0.769 | 0.795 | 0.679 | 0.666 | 0.915 |
| COc1cc2nccc(Oc3ccc(NC(=O)C4(C(=O)Nc5ccc(F)cc5)CC4)cc3)c2cc1OC [Cabozantinib] | 0.718 | 0.805 | 0.831 | 0.71 | 0.733 | 0.704 | 0.503 | 0.686 |
| CS(=O)(=O)c1ccc(C(=O)Nc2ccc(Cl)c(-c3ccccn3)c2)c(Cl)c1 | 1.07 | 0.954 | 0.96 | 0.872 | 1 | 0.969 | 1.01 | 1.07 |
| COc1cc2c(Oc3ccc(NC(=O)C4(C(=O)Nc5ccc(F)cc5)CC4)cc3F)ccnc2cc1OCCCN1CCOCC1 [Foretinib] | 0.742 | 0.75 | 0.797 | 0.729 | 0.775 | 0.561 | 1.02 | 0.913 |
| COc1cc([C@@H]2c3cc4c(cc3[C@@H](O[C@@H]3O[C@@H]5CO[C@@H](C)O[C@H]5[C@H](O)[C@H]3O)[C@H]3COC(=O)[C@H]23)OCO4)cc(OC)c1O [etoposide] | 0.966 | 0.974 | 0.905 | 0.771 | 0.842 | 1.01 | 1.72 | 1.51 |
